The structures appear in SMILES notation. Values joined by “and” are separate entries in the source; they are usually repeats but may differ in a detail not shown here. Equal entries are not always repeated. Results filed as inconclusive are left out. For part of these data: Entries with a potency or affinity are not part of this list. Active and inactive are the calls of the source.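 How the source made its calls, unless noted: active means at least 20% inhibition of 6-phosphogluconate dehydrogenase activity; inactive means the rest.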

A short description of assay [1]: P. berghei load reduction in hepatocytes – cell-based, HepG2, luciferase luminescence, HepG2 viability, primary screen (AID 624349; in the data active means parasite load remaining mostly below about 12%, no sharp cut-off; inactive means mostly above about 10%;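 further: 100% = mean of DMSO negative control wells on the same plate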). The following applies: P. berghei liver stage in HepG2, luciferase luminescence, concentration not given here; parasite load remaining: stronger effect = lower value; viability: measured here: HepG2 viability without parasites.
For assay [2], the target named is 6-phosphogluconate dehydrogenase, decarboxylating (Homo sapiens) (UniProt P52209). The experiment in a line: inhibition of human phosphogluconate dehydrogenase – biochemical, recombinant enzyme, NADPH absorbance, primary screen (AID 1159550). The following applies: recombinant 6PGD, NADPH absorbance 341 nm; at 10 µM; stronger effect = higher value.
Sequence of 6-phosphogluconate dehydrogenase, decarboxylating (Homo sapiens) (P52209 whole entry, looked up): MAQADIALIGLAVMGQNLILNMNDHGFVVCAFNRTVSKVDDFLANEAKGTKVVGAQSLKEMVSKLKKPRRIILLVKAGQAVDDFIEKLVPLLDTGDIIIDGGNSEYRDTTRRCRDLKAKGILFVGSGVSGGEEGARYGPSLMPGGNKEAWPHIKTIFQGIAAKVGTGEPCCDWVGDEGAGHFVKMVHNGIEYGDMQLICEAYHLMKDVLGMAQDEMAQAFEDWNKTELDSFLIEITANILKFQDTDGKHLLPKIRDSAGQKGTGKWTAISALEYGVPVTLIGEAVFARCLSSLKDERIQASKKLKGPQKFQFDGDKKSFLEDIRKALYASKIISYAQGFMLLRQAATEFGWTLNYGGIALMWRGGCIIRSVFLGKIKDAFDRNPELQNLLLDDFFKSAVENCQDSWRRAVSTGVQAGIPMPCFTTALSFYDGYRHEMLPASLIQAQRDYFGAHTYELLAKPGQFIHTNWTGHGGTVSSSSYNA
Assay [3] is described as follows: EMT-state selective cytotoxicity in co-culture – imaging, PC-3E GFP, TEM4-18 mCherry, primary screen (AID 1345086;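 active means compounds killing one labelled cell type while sparing the other, by normalised counts and ratio limits, not self-fluorescent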;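 on all read-outs here: cells exposed to compound for 72 h before imaging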;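 on red/green cell ratio (normalised): normalised mesenchymal count divided by normalised epithelial count so high means epithelial killing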). The settings on record: PC-3E GFP / TEM4-18 mCherry co-culture, imaging cell counts, at 1 µM; for red/green cell ratio (normalised): actives lie on both sides.
Assay [4] in a line: viability loss with induced miR-34 in A549 – imaging, A549 dox-inducible miR-34, nuclei and caspase counts, primary screen (AID 1347080;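 active means compounds whose cell count with miR-34 switched on is under 0.7 times the count with it off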). The settings on record: A549 miR-34 inducible, Hoechst nuclei count, 48 h.
Assay [5] has as its target NAD(+) hydrolase SARM1 (Homo sapiens) (UniProt Q6SZW1). The experiment in a line: blocking NAD cleavage by SARM1 SAM-TIR – cell lysate, NAD-Glo luminescence (AID 1508614;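 active means compound whose remaining NAD level is above about 45 nM, limit read from the data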). The following applies: SAM-TIR HEK293T lysate NADase, at 1 µM, stronger effect = higher value.
Assay [6] deals with Mitogen-activated protein kinase 7 (Homo sapiens) (UniProt Q13164). The experiment in a line: Gal4-ERK5 driven luciferase induction – cell-based, HTS, primary screen (AID 1508626;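 active means luciferase signal above three times the same-plate solvent-only control wells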;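 further: luciferase driven by Gal4-ERK5 fusion binding five Gal4 sites before minimal TATA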). The following applies: HeLa Gal4-ERK5 transactivation, 18 h, at 5 µM, stronger effect = higher value.
Sequence of Mitogen-activated protein kinase 7 (Homo sapiens) (Q13164 whole entry, looked up, the tested form may be a part): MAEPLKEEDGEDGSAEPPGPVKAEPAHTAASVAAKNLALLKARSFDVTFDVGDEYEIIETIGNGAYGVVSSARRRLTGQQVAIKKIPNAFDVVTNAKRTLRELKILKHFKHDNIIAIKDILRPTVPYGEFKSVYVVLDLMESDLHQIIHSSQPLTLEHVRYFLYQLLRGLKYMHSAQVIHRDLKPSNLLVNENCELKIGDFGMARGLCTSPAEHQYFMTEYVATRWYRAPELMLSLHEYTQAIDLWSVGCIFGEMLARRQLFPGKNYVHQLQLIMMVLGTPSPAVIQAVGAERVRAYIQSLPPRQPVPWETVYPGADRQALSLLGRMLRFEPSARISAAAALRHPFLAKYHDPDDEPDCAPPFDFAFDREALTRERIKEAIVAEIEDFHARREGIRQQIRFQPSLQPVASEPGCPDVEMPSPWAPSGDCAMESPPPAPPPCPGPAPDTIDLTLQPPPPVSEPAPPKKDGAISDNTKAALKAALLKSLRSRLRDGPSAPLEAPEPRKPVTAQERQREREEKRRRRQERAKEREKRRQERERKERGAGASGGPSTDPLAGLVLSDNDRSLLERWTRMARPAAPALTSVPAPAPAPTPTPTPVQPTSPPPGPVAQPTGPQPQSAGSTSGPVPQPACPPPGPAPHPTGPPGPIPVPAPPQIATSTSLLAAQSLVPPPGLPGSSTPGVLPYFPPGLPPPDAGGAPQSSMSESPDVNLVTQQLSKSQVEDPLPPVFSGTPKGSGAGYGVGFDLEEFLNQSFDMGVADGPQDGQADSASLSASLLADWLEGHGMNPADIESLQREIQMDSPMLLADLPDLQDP
In assay [7] the test system is Aerobactin synthetase IucA (Klebsiella pneumoniae hvKP1). The experiment in a line: IucA enzyme inhibition, primary screen, biochemical, Spectrum library (AID 1346200; call rule not given here;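 further: 100% = wells without compound and 0% = wells lacking enzyme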). The following applies: malachite green pyrophosphate, A620, at 8 µM, stronger effect = lower value.
The nature of assay [8]: blockers of polyQ-driven CASP3 activation – cell-based (AID 1583). The settings on record: polyglutamine-induced caspase-3 activation, cell assay; stronger effect = higher value;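 tested at 10 µM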.
Assay [9] is described as follows: yeast 75Q aggregation reduction – 75Q-TubU reporter (AID 1593). The following applies: Yeast 75Q polyglutamine aggregation reporter.
Assay [10] is described as follows: restoration of touch response, mutant HTT neurons – whole organism, C. elegans mechanosensory neurons, N-terminal huntingtin (AID 1599). The following applies: C. elegans polyQ-huntingtin mechanosensory neurons, stronger effect = higher value.
Assay [11] can be described thus: blockers of cytochrome c efflux from mitochondria – biochemical, purified mitochondria (AID 1603).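 Further: mouse liver mitochondria challenged with calcium chloride; signal normalized to the plate average as 100%.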 The settings on record: stronger effect = lower value.
Assay [12] can be described thus: polyglutamine aggregate formation blockers (AID 1604). The following applies: polyglutamine-induced protein aggregation inhibition assay; stronger effect = higher value; tested at 2.5 µM.
Assay [13] is described as follows: glutamate transport activators, MN-1 cells, MN-1 cell line (AID 1612).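 Further: tested at 1 µM final; 0% = mean of DMSO vehicle wells on each plate; positive means more glutamate uptake than control and negative means less.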 The settings on record: MN-1 motor neuron cells, stronger effect = higher value.
Assay [14] in a line: GFP-Q80 aggregate reduction, neuronal-like cells, cell-based, NGF-treated PC12, GFPQ80 (AID 1614).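 Further: lower means fewer inclusions and 0 means no inclusions at all.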 The following applies: PC12 NGF-treated GFP-polyQ80 inclusion reduction.
Assay [15] in a line: 75Q-TubH aggregate inhibition, S. cerevisiae, yeast (AID 1616). The following applies: S. cerevisiae 75Q-TubH polyglutamine aggregation suppression; stronger effect = higher value.
A short description of assay [16]: viability loss in pontine glioma line – cell-based, SU-DIPG-XVII, MIPE5.0, CellTiter-Glo, qHTS, dose response (AID 1347060; cut-off not given, nearly all actives have AC50 up to about 26 µM). The following applies: CellTiter-Glo ATP luminescence. In general terms: ATP-based viability assays read luminescence as a measure of living cells.
A short description of assay [17]: viability loss in pontine glioma line – cell-based, SU-DIPG-XIII, MIPE4.0, CellTiter-Glo, qHTS, dose response (AID 1347061; cut-off not given, nearly all actives have AC50 up to about 37 µM;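 further: cells exposed to compound for 48 hours before readout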). The settings on record: CellTiter-Glo ATP luminescence.
The nature of assay [18]: viability loss in pontine glioma line – cell-based, JHH-DIPG-1, MIPE4.0, CellTiter-Glo, qHTS, dose response (AID 1347062; cut-off not given, nearly all actives have AC50 up to about 27 µM). The settings on record: JHH-DIPG-1 viability, CellTiter-Glo ATP luminescence.
A short description of assay [19]: viability loss in pontine glioma line – cell-based, SU-DIPG-IV, MIPE4.0, CellTiter-Glo, qHTS, dose response (AID 1347063; cut-off not given, nearly all actives have AC50 up to about 30 µM;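 further: compound exposure lasted 48 hours before the viability readout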). The settings on record: CellTiter-Glo ATP luminescence.
The nature of assay [20]: viability loss in pontine glioma line – cell-based, SU-DIPG-XIII, MIPE5.0, CellTiter-Glo, qHTS, dose response (AID 1347064; cut-off not given, nearly all actives have AC50 up to about 23 µM). The settings on record: CellTiter-Glo ATP luminescence.
Assay [21] can be described thus: viability loss in pontine glioma line – cell-based, SU-DIPG-XXV, MIPE5.0, CellTiter-Glo, qHTS, dose response (AID 1347065; cut-off not given, nearly all actives have AC50 up to about 26 µM;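 further: cells exposed to compound for 48 hours before ATP readout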). The settings on record: CellTiter-Glo ATP luminescence.
Assay [22] is described as follows: JHH-DIPG-1 glioma cell viability, MIPE5.0 library, CellTiter-Glo luminescence, qHTS (AID 1347067; cut-off not given, nearly all actives have AC50 up to about 26 µM;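 further: cells exposed to compound for 48 hours before readout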). The following applies: JHH-DIPG-1 glioma viability, CellTiter-Glo ATP luminescence.
Assay [23] in a line: growth inhibition of DIPG cells – cell-based, MIPE5.0 library, qHTS (AID 1347068; cut-off not given, nearly all actives have IC50 up to about 30 µM). The settings on record: SU-DIPG-XXV viability. (qHTS replaces the single test concentration by a dilution series.)
Assay [24] can be described thus: compounds altering HSF1 focus formation in cells – imaging, Selleck Cancer Library (AID 1347162; in the data active means plate-normalised HSF1 focus index below about 0.46). The settings on record: human cells, HSF1 nuclear foci imaging, at 10 µM; SSMD: measured here: HSF1 foci SSMD mean; cell count: measured here: cell number; plate-normalised HSF1 focus index: stronger effect = lower value.
Assay [25] can be described thus: MELAS cybrid and Rieske KO viability enhancers – cell-based, MELAS cybrids, Rieske KO mouse fibroblasts, CellTiter-Glo, primary screen (AID 1508586;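 active means mean z-score across replicates of 1.96 or higher in either the MELAS or the Rieske mutant cell line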;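 further: z relative to plate mean and SD of compound and empty wells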). The following applies: low glucose.
A short description of assay [26]: galactose survival enhancers in mitochondrial complex I cybrids – cell-based, galactose medium, ATP luminescence, primary screen (AID 1645843;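 active means z-score of at least 1.8 in each of two replicates, scored against plate mean and spread of sample wells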;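 further: positive z means more ATP and so rescue of galactose-driven cybrid death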). The following applies: complex I mutant cybrid cells, 72 h, stronger effect = higher value.
Setting [27] is: measured here: epithelial PC-3E GFP cell survival.
[28] abbreviates: measured here: mesenchymal TEM4-18 mCherry cell survival.
Where [29] appears, read: measured here: relative caspase fold change +Dox/-Dox.
Setting [30] is: measured here: total cells with miR-34 induction, stronger effect = lower value.
The mark [31] stands for this setting: measured here: total cells without miR-34 induction.

Sequence of NAD(+) hydrolase SARM1 (Homo sapiens) (Q6SZW1 whole entry, looked up, the tested form may be a part): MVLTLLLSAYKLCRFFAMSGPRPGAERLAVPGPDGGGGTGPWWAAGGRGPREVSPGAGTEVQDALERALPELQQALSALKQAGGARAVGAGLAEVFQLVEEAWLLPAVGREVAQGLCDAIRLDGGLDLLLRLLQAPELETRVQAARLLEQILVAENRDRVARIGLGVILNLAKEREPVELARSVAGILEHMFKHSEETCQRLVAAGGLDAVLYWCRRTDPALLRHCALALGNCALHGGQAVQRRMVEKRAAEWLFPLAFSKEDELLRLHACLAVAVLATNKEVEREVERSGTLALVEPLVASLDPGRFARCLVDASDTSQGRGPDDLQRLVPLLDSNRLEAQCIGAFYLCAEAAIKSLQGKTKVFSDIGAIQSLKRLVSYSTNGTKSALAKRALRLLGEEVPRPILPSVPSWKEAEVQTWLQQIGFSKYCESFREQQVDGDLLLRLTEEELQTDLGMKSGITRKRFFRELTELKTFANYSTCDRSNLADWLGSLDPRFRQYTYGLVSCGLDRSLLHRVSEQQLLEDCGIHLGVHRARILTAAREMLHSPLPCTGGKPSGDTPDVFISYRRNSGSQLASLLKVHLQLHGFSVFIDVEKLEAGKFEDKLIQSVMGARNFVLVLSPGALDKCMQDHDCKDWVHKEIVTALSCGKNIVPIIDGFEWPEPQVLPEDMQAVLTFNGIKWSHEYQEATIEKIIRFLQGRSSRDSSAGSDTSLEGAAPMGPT

Regarding `CCCCOC(=O)c1ccccc1C(=O)OCCCC`, the parasite load remaining in assay [1] was 68.9% (inactive). In assay [1], the viability amounted to 91.7%. For the same compound, in assay [2], the inhibition was 4.37% (inactive). The red/green cell ratio (normalised) in assay [3] is 1.22 (inactive). Moreover, the normalised cell number in assay [3] (setting [27]) is 0.78; in assay [3] (setting [28]), 0.95. For the same compound, the fold change is 0.891 (inactive) in assay [4] (stronger effect = lower value) and 1.43 in assay [4] (setting [29]). The cell count in [4] (setting [30]) was 10600; in assay [4] (setting [31]), 11900. For the same compound, the remaining NAD in [5] was 10 nM (inactive). Further, the luciferase signal in [6] was 76 AU (inactive).

For the compound `COc1c(CC=C(C)C)c2c(c3oc(=O)c(-c4ccc(O)cc4)c(O)c13)C=CC(C)(C)O2`, the inhibition in assay [2] was -2.87% (inactive). Besides, the activity remaining in assay [7] is 114% (inactive).

In the case of `C=CCc1cc(OC)c2c(c1OC)OCO2`, the inhibition in [2] is -12.9% (inactive). In assay [3], the red/green cell ratio (normalised) is 1.18 (inactive). In addition, the normalised cell number in [3] (setting [27]) came out at 0.73; in [3] (setting [28]), 0.87. In addition, the luciferase signal in assay [6] is 32 AU (inactive).

`N#C/C(=C\c1cccc(O)c1)C(=O)O`: the inhibition was 16.4% in assay [8] and 11.3% (inactive) in assay [2]. This compound also came in with a score in [9] of 1.48. The same compound yielded a rescue above control in [10] of -1.13. Besides, the cytochrome c release ratio in [11] stood at 2.28. In addition, the inhibition of aggregation in [12] came out at 58.6%. Besides, in assay [13], the glutamate uptake change is -1.74%. The compound further gave an inclusion score in [14] of 2. The compound also showed an aggregation suppression score in [15] of 1.54. Moreover, in assay [3], the red/green cell ratio (normalised) was 0.88 (inactive). The normalised cell number in assay [3] (setting [27]) stood at 1.09; in assay [3] (setting [28]), 0.96. The activity remaining in assay [7] is 104% (inactive). Besides, the luciferase signal in assay [6] is 128 AU (inactive).

Take `CCC(N)C(O)c1ccc(O)c(O)c1` (stereo unspecified): the parasite load remaining in assay [1] is 130% (inactive) and 71.4% (inactive). In assay [1], the viability was 87.2% and 104%. Further, the inhibition in assay [2] was -10.4% (inactive). Further, the activity remaining in assay [7] is 121% (inactive). The fold change in assay [4] (stronger effect = lower value, cell number ratio, induced over uninduced) was 0.787 (inactive); in assay [4] (setting [29]) it was 5.47. The cell count in assay [4] (setting [30]) was found to be 7560; in [4] (setting [31]), 9610. The remaining NAD in [5] is 10 nM (inactive). In addition, the luciferase signal in assay [6] was 76 AU (inactive).

As to `C[C@]12CCC(=O)C(O)=C1CC[C@@H]1[C@@H]2CC[C@]2(C)C(=O)CC[C@@H]12`, in [1], the parasite load remaining was 20.3% (inactive). Also, the viability in assay [1] stood at 80.5%. The inhibition in assay [2] was -18.3% (inactive). In addition, the outcome in assay [16], in assay [17], in assay [18], in assay [19], in [20] and in assay [21] was inactive. In addition, the call in [22] and in assay [23] was inactive. The fold change in assay [4] (stronger effect = lower value) was 0.801 (inactive); in assay [4] (setting [29]), 1.62. The figures for the cell count in assay [4] (setting [30]), in [4] (setting [31]) and in assay [24] were 8120, 10100 and 6710, respectively. In assay [24], this compound registered an SSMD of 1.39. Further, the plate-normalised HSF1 focus index in [24] is 1.07 (inactive). For the same compound, the z-score in [25] (MELAS cybrid survival, CellTiter-Glo 48 h, stronger effect = higher value) is 1.07 (inactive) and 0.415 (inactive); in assay [25] (Rieske KO mouse fibroblast survival, CellTiter-Glo 72 h), -0.144 and -0.532; in [26], 0.27 (inactive). The remaining NAD in assay [5] is 10 nM (inactive). Further, the luciferase signal in assay [6] was 48 AU (inactive).

For orientation: viability means a read-out of living cells in per cent, often relative to untreated cells. In general, inhibition refers to the change of the read-out against control, counted positive when it falls.
